# Source: PubChem (National Center for Advancing Translational Sciences (NCATS))
# Only some compounds are listed: those with a hit (about 3.3% of all), similar ones and a draw of the others.
# PI5P4K alpha inh – qHTS for Inhibitors of phosphatidylinositol 5-phosphate 4-kinase (PI5P4K); Phosphatidylinositol 5-phosphate 4-kinase type-2 alpha (Homo sapiens), P48426; PI5P4Kalpha enzyme, ADP-Glo luminescence, 60 min; stronger effect = lower value; max response, %; 330,000 tested, 1.2% active; active = max response of -50% or lower; inconclusive = between -30% and -50%; inactive = -30% or higher; also: value at the top dose of about 77 µM
#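 qHTS, 1536-well: enzyme/substrate mix, compound by pin tool, 5 microM ATP final; RT 60 min; ADP-Glo reagents 1 (45 min) then 2 (30 min); luminescence.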
# LDHA inh – qHTS assay for inhibitors of human lactate dehydrogenase | L-lactate dehydrogenase A chain (Homo sapiens), P00338 | purified LDHA, NADH/diaphorase-resazurin fluorescence; stronger effect = lower value | activity change, % (values are at about 110 or 230 µM) | 480,000 tested, 0.15% active | AID 1347041, 2019; in the data active = activity change below about -30%; inconclusive = mostly about -25% to -30%
#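 Human LDH5 (2 nM) was incubated with 0.06 mM NADH and 0.2 mM pyruvate for 5 min at room temperature in Tris pH 7.4. Remaining NADH was coupled through diaphorase/resazurin, and resorufin fluorescence was read at 0 and 20 min.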
# DRD3 agonist – qHTS of D3 Dopamine Receptor Agonist: qHTS; D(3) dopamine receptor (Homo sapiens), P35462; D3R DiscoveRx beta-arrestin cells, luminescence, 90 min; max activation, %; 410,000 tested, 0.58% active; in the data active = max activation above about 30%
# Target sequence (P35462 whole entry, looked up): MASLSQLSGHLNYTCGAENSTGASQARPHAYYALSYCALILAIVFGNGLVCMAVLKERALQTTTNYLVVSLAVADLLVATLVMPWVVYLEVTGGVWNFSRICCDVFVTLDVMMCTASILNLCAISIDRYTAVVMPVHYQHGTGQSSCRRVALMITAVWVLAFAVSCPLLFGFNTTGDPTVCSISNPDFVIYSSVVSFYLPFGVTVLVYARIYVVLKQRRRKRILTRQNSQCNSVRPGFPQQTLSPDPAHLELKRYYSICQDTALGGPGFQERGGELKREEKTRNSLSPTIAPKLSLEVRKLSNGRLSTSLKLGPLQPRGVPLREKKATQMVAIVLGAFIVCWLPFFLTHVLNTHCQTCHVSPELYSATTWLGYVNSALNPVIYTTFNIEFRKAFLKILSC
#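 Agonist mode: compounds and dopamine controls were applied to plated cells for 90 min at 37 degrees C after an overnight attachment at 1500 cells/well. Luminescent read-out followed 30 - 60 minutes at room temperature with DiscoveRx detection reagent.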
# D3 antag – qHTS of D3 Dopamine Receptor Antagonist: qHTS; D(3) dopamine receptor (Homo sapiens), P35462; D3R cells, DiscoveRx beta-arrestin luminescence, antagonist mode; stronger effect = lower value; max response, negative = inhibition, %; 360,000 tested, 2.5% active; AID 652054, 2013; in the data active = max response below about -50%; inconclusive = no clear call, values can overlap the other calls
#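 Cells plated overnight at 1500 cells/well, then exposed to library compounds with dopamine controls for 90 minutes at 37 degrees C. DiscoveRx reagent added for 30–60 minutes at room temperature; luminescence read, quantitative HTS format.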
# PI4K2A block – qHTS for small molecular inhibitors of PI4K2A; Phosphatidylinositol 4-kinase type 2-alpha (Homo sapiens), Q9BTU6; purified PI4K2A, ADP-Glo luminescence, 1 h; stronger effect = lower value; activity change, negative = inhibition, % at 76.9 µM; AID 1346378, 2018; 420,000 tested, 0.13% active; in the data active = activity change below about -50%; inconclusive = mostly about -30% to -49%
#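 Compounds are screened against recombinant PI4K2A using PI as substrate and ATP, the latter dispensed at 300 microM. Reactions run one hour at ambient temperature before ADP-Glo detection; full inhibition defined by wells lacking enzyme.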
# Numbers stand for hits; – = inactive; ? = inconclusive; · = not tested or not shown; ! = not confirmed by another sample.
SMILES,PI5P4K alpha inh,LDHA inh,DRD3 agonist,D3 antag,PI4K2A block
COc1ccc(-c2nc3ccc(C)cc3c(C(=O)O)c2C)cc1,·,–,·,·,·
Oc1c(Br)cc(/C=N/n2c(-c3ccccc3)n[nH]c2=S)cc1Br,-92.4,–,–,–,–
Cc1cc(C)cc(C(N)C(=O)O)c1 (configuration not stated),·,–,·,·,·
CC(=O)Nc1ccc(CNC(=O)c2sccc2C)cc1,·,–,·,·,·
CCOC(=O)C1=C(SCC)c2cc3c(n2C1=O)CCCC3,–,–,–,-56.7,–
COc1cc([N+](=O)[O-])ccc1NC(=O)NCC1CCN(Cc2ccc(Cl)cc2)CC1,–,–,–,-73,–
O=C(CCc1ncc(-c2ccccc2Cl)o1)NCc1ccccc1,·,–,·,·,·
O=C(Oc1ccc(Cl)cc1)c1ccc(COC(=O)c2cnccn2)cc1,–,–,–,–,–
O=C1NC(=S)SC1=Cc1ccc2c(c1)OCO2,-78,–,–,–,–
COc1ccc(N(Cc2nnc3n2CCCCC3)C(=O)Nc2ccccc2C)cc1OC,·,–,·,·,·
Cc1cc(C(=O)CSc2nnc(C(C)Oc3ccccc3F)o2)c(C)n1C1CC1 (configuration not stated),·,–,·,·,·
Cn1cc(CN2CCCC(C(=O)Nc3cccc(-c4cc5ccccc5[nH]4)c3)C2)cn1 (configuration not stated),–,–,–,-68,–
Cc1ccc(OCC(=O)NNC(=O)C2CCN(c3ncnc4sc(C)c(C)c34)CC2)cc1,–,–,37,–,–
Cc1cc(C(=O)COC(=O)c2ccc(Br)o2)c(C)n1C,–,–,–,–,–
Cc1cc(C)n(Cc2n[nH]c(=S)n2Cc2ccccc2)n1,–,–,–,–,–
Cc1cccc(-c2cc(C(=O)Nc3sc(C)c(C)c3C(N)=O)c3ccccc3n2)c1,–,–,–,–,–
O=C(N/N=C/c1ccc(Cl)c([N+](=O)[O-])c1)C1CC1,–,–,–,–,–
O=[N+]([O-])c1ccc(CN2CCN(c3ccccc3)CC2)o1,–,–,–,–,–
Cc1cccc(NC(=O)c2cc(S(=O)(=O)N(C)c3ccc(F)cc3)ccc2Cl)n1,–,–,–,-57,–
COc1cc(/C=C2\SC(=O)N(c3cccc(Cl)c3)C2=O)cc([N+](=O)[O-])c1O,-81,–,–,-62,–
CC1(CCC(=O)N2CCCC(N3CCN(c4cccc(C(F)(F)F)c4)CC3)C2)CC1 (configuration not stated),–,–,–,-66.2,–
CC(C)c1cccc(NC(=O)c2ccc[n+]([O-])c2)c1,·,–,·,·,·
COc1ccc(S(N)(=O)=O)cc1C(=O)NCCCN1CCN(c2cccc(Cl)c2)CC1,–,–,–,-50,–
Cc1ccc(C(=O)NCCN2C3=NC[C@H](Cc4ccc(O)cc4)N3C[C@H]2Cc2ccc(O)cc2)cc1Br,–,–,–,?,–
O=C(C1CCN(CC2CC=CCC2)CC1)N(CCc1ccccc1)Cc1ccccc1 (configuration not stated),–,–,–,-61,–
SMILES,PI5P4K alpha inh,LDHA inh,DRD3 agonist,D3 antag,PI4K2A block
O=C(CS(=O)(=O)Cc1coc(-c2cccc(F)c2)n1)NC1CCCCCC1,·,–,·,·,·
O=C(O)c1cccc(N2C(=O)/C(=C/c3ccc(SCc4ccc(Cl)cc4)o3)SC2=S)c1,-72.8,–,–,-59.2,–
Nc1nnc(CC(=O)N/N=C/c2ccc(-c3cccc(C(=O)O)c3)o2)s1,-57,–,–,–,–
O=C(NN1C(=O)c2ccccc2NC1c1ccc([N+](=O)[O-])o1)c1ccc([N+](=O)[O-])cc1 (configuration not stated),–,–,–,-61,–
Cc1cc(NC(=O)C2CCCC2)n(-c2nc3ccccc3[nH]2)n1,·,–,34,?,–
O=C(Nc1cccc(Cl)c1)c1ccc(NCCCN2CCOCC2)c([N+](=O)[O-])c1,–,–,–,-89,–
Cc1cc(=O)[nH]c(SCC(=O)c2ccc(O)c(O)c2)n1,–,–,31,–,–
c1cc[n+](CCCC[n+]2ccccc2)cc1,–,–,–,–,–
CC(=O)NC(c1ccccc1)c1c(O)ccc2ccccc12 (configuration not stated),–,–,34,–,–
CCNC(=O)/C(C#N)=C/c1c(N2CCN(c3ccc(OC)cc3)CC2)nc2c(C)cccn2c1=O,–,–,–,–,–
COc1cccc(Nc2nc3cc(C)ccc3nc2NS(=O)(=O)c2ccc(Cl)cc2)c1,·,–,43,·,–
CCNC(=O)C1CCCN(S(=O)(=O)c2c(C)nn(CC(=O)N3CCc4ccccc43)c2C)C1 (configuration not stated),·,–,·,·,·
Clc1ccc(CNCCCSc2ncccn2)cc1Cl,–,–,–,-67,–
S=c1[nH]nc(COc2ccc3ccccc3c2)o1,?,–,–,-62.2,–
Cc1c(NS(C)(=O)=O)cccc1-c1nc2cccnc2s1,–,–,–,-50.7,–
NNc1nccc(Nc2ccccc2C(=O)O)n1,-54.5,–,–,–,–
Cc1ccc(C)c(OCCCCN2CCCCC2)c1,–,–,–,-67,–
Cc1ccc(CNC(=O)Cc2coc3cc(C)cc(C)c23)cc1,·,–,–,·,–
CC(C(=O)N(C)Cc1ccccc1)N1CCN(C/C=C/c2ccccc2)CC1 (configuration not stated),–,-31.3,–,–,–
CNCCOc1ccccc1-c1ccccc1,–,–,–,?,–
C/C(=N/Nc1ccc(F)cc1F)c1ccccc1Br,·,–,·,·,·
Cc1ccc(C(=O)COC(=O)CNC(=O)C(c2ccccc2)c2ccccc2)cc1[N+](=O)[O-],–,–,–,-64,–
Cc1cc(C)c2oc(-c3cccc(NC(=O)c4cc([N+](=O)[O-])ccc4N4CCOCC4)c3)nc2c1,·,–,·,·,·
O=CN1CCN(C(=O)Cn2nc(C(=O)O)c3ccccc3c2=O)CC1,·,–,·,·,·
O=[N+]([O-])c1ccc(C(O)C[n+]2ccccc2)cc1 (configuration not stated),–,-30,–,–,–
COc1ccc(-c2ccc(-c3noc(-c4cc(OC)cc(OC)c4)n3)c(OC)n2)cc1,·,–,–,·,–
COc1ccc2[nH]c(=O)c(-c3noc(-c4ccccc4)n3)cc2c1,–,–,–,–,–
O=C(Nc1ccccc1Cl)OC1CC2CC1[C@H]1CCCCN1[C@H]2Cc1ccccc1 (some centres not stated),·,·,·,·,–
Cn1nc(C(=O)Nc2nc(-c3cccc4ccccc34)cs2)c2ccccc2c1=O,·,–,·,·,·
